Reference: PubChem BioAssay (Tox21)
Values joined by “and” are separate entries in the source; they are usually repeats but may differ in a detail not shown here. Equal values may be shown once. Results filed as inconclusive are left out. Entries that show only a call come without a potency. Active and inactive are the calls of the source. Unless noted, calls come from the whole dose curve.

Legend:
[1] = Nuclear factor erythroid 2-related factor 2/antioxidant responsive element (Nrf2/ARE) small molecule agonists: qHTS cell viability counter screen in human keratinocytes (AID 1919968; active = well fitted curve in the direction sought with a large enough effect in the repeat runs; an effect the other way counts as inactive or inconclusive; note: nearly all actives have a fitted effect of over 55% in size)
Outline: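 In human HaCaT keratinocytes stably expressing an ARE-driven luciferase, compound exposure lasted 23 h at 37 C under 5% CO2. Viable cells are quantified with a protease-based fluorogenic reagent (CellTiter-Fluor) read 1 h after addition.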

[2] = Nuclear factor erythroid 2-related factor 2/antioxidant responsive element (Nrf2/ARE) small molecule agonists: luciferase reporter gene qHTS assay in human keratinocytes (AID 1919969); note: nearly all actives have a fitted effect of over 35% in size; note: potency is the fitted concentration of half-maximal effect
[3] = biological target: Gonadotropin-releasing hormone receptor (Homo sapiens) (UniProt P30968); assay: Human gonadotropin-releasing hormone receptor (GnRHR) small molecule agonists, calcium flux assay in GnRHR-HEK293 cells (AID 1920063); note: nearly all actives have a fitted effect of over 35% in size
Chain of Gonadotropin-releasing hormone receptor (Homo sapiens) (P30968 whole entry, looked up): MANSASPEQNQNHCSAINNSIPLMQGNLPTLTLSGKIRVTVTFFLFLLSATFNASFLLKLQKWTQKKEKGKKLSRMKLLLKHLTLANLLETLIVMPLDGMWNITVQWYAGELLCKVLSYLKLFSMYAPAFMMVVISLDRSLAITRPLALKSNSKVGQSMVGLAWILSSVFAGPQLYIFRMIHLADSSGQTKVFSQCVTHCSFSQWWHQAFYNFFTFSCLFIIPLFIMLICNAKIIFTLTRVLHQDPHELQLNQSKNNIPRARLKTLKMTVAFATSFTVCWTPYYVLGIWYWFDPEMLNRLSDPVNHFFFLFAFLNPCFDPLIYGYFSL
Outline: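 Intracellular calcium rise is the read-out: engineered human GnRHR HEK293 cells, dye-loaded, are exposed to DMSO-dissolved compounds and fluorescence at Ex/Em 480/540 is tracked for 3 min.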

[4] = biological target: KiSS-1 receptor (Homo sapiens) (UniProt Q969F8); assay: Human kisspeptin (KISS1R) small molecule agonists, calcium flux assay in KISS1R-HEK293 cells (AID 1920064; active = well fitted curve in the direction sought with a large enough effect in the repeat runs; an effect the other way counts as inactive or inconclusive)
Chain of KiSS-1 receptor (Homo sapiens) (Q969F8 whole entry, looked up): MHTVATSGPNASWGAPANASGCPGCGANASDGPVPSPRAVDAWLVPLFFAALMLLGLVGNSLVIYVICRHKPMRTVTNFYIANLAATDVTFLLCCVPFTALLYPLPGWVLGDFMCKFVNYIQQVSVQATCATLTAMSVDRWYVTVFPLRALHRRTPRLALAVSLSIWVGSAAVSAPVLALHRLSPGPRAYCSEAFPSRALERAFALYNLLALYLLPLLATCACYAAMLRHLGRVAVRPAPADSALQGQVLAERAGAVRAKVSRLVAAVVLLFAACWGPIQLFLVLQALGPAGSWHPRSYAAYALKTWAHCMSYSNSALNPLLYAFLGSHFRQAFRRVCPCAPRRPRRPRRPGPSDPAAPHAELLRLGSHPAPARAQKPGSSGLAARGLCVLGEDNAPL
Outline: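 Concentration-response testing used 15 concentrations in triplicate on human KISS1R-expressing HEK293 cells. Calcium-dependent fluorescence (Ex/Em 480/540) was followed kinetically for 3 min after compound transfer.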

[5] = G protein-coupled receptor (GPCR) small molecule agonists, calcium flux assay: HEK293 wild type cell line counter screen (AID 1920065)
Outline: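 Fluorescence intensity signals activation. After overnight (18 h) culture and a 1 h calcium dye load at 37 C, compounds are added by pin tool and the plate read at 480/540 nm for 3 min in 1 s steps.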

[6] = p53 small molecule agonists, cell-based qHTS assay with human liver microsomes (AID 1963577);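 note: p53 response element beta-lactamase reporter cells with liver microsomes plus NADPH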
Outline: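 p53RE-bla cells; 5 h settle, 37 C/5% CO2; cpd + HLM 0.5 mg/mL + NADPH 0.5 mg/mL (final); 16 h 37 C; LiveBLAzer 2 h RT dark; fluorescence readout.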

[7] = p53 small molecule agonists, cell-based qHTS assay with rat liver microsomes (AID 1963578)
Outline: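 Rat liver microsome activation: microsomes 0.5 mg/mL, NADPH 0.5 mg/mL final; p53RE-bla cells, 16 h 37 C; LiveBLAzer readout, 2 h RT dark.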

[8] = p53 small molecule agonists, cell-based qHTS assay with human liver microsomes: qHTS cell viability counter screen (AID 1963579); note: nearly all actives have a fitted effect of over 45% in size
Outline: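 Luminescent CellTiter-Glo read-out, 30 min at room temperature, gauged cytotoxicity in p53RE-bla cells exposed 16 h at 37 C to DMSO-dissolved compounds with metabolic activation by human liver microsomes and NADPH, each 0.5 mg/mL final.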

[9] = p53 small molecule agonists, cell-based qHTS assay with rat liver microsomes: qHTS cell viability counter screen (AID 1963580); note: nearly all actives have a fitted effect of over 45% in size
Outline: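 Rat liver microsome (0.5 mg/mL final) and NADPH (0.5 mg/mL final) co-incubation with compounds for 16 h at 37 C on HCT-116 p53RE-bla cells; cytotoxicity taken from intracellular ATP luminescence.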

[10] = p53 small molecule agonists, cell-based qHTS assay: qHTS cell viability counter screen (AID 1963581); note: nearly all actives have a fitted effect of over 45% in size
Outline: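 Luminescence from CellTiter-Glo, reflecting ATP content, serves as the cytotoxicity measure; it is taken after the 2 h reporter substrate step in HCT-116 p53RE-bla cells dosed for 16 h at 37 C.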

[11] = p53 small molecule agonists, cell-based qHTS assay (AID 1963582; active = well fitted activation curve with a large enough effect in the signal ratio in the repeat runs, not every such curve was filed as active; the % refers to the signal ratio)
Outline: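 After plating, p53RE-bla cells sat 5 h in the incubator; compounds or DMSO vehicle were pinned in; a 16 h incubation at 37 C followed; FRET substrate was added and, 2 h later at RT, fluorescence was measured.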

[12] = biological target: 5-hydroxytryptamine receptor 2A (Homo sapiens) (UniProt P28223); assay: 5-hydroxytryptamine receptor 2A (HTR2A) small molecule agonists, cell-based qHTS assay (AID 1963587); note: nearly all actives have a fitted effect of over 30% in size
Chain of 5-hydroxytryptamine receptor 2A (Homo sapiens) (P28223 whole entry, looked up): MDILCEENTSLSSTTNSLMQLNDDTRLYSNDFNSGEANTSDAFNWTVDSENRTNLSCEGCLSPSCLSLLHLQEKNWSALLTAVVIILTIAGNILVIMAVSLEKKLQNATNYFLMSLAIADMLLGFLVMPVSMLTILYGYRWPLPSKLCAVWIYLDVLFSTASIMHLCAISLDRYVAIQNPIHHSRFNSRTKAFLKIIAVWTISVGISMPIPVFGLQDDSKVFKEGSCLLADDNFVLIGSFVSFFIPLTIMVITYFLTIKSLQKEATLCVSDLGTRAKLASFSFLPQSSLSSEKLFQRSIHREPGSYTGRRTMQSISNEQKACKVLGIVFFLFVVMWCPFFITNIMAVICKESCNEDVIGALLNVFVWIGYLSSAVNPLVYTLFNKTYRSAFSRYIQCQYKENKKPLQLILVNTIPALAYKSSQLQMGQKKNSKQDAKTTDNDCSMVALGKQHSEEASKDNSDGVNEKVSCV
Outline: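 Kinetic calcium-flux fluorescence (2 min, 1 sec intervals) after compound addition in agonist mode. HTR2A-CHO cells were cultured 18 h, then dye-loaded 1 h at 37 C.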

[13] = biological target: Muscarinic acetylcholine receptor M1 (Homo sapiens) (UniProt P11229); assay: Cholinergic receptor muscarinic 1 (CHRM1) small molecule antagonists, cell-based qHTS assay (AID 1963588); note: nearly all actives have a fitted effect of over 40% in size
Chain of Muscarinic acetylcholine receptor M1 (Homo sapiens) (P11229 whole entry, looked up): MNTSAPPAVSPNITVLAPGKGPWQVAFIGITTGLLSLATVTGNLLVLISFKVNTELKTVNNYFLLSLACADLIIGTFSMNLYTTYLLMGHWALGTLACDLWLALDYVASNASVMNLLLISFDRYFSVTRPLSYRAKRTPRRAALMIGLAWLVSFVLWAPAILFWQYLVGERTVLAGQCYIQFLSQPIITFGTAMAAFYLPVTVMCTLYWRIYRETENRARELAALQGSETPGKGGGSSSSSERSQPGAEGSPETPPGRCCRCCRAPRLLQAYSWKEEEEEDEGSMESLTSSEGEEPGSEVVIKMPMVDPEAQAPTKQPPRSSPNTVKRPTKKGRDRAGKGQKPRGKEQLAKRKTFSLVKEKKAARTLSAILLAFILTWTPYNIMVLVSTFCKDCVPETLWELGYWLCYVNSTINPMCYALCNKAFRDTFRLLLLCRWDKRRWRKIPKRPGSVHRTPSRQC
Outline: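 Compounds were tested at 15 concentrations in three independent runs. Dye-loaded CHRM1-CHO cells were exposed 5 min at room temperature before stimulation by acetylcholine added at 50nM. Intracellular calcium was read kinetically on FDSS for 3 min.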

[14] = biological target: Muscarinic acetylcholine receptor M1 (Homo sapiens) (UniProt P11229); assay: Cholinergic receptor muscarinic 1 (CHRM1) small molecule agonists, cell-based qHTS assay (AID 1963589); note: nearly all actives have a fitted effect of over 35% in size
Outline: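 Fluorescent calcium dye reports M1 activation in stably transfected CHO cells. Compounds, 15 concentrations, added after 1 h dye loading at 37 C; kinetic reading at 1 sec intervals.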

[15] = cAMP Responsive Elements (CRE) small molecule agonists, cell-based qHTS assay (AID 1963590)
Outline: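 Compound exposure lasted 3 h at 37 C/5% CO2 in CRE-bla HEK 293T cells grown in assay medium with 10% dialyzed FBS and 25 mM HEPES. Reporter signal came from LiveBLAzer B/G FRET substrate, 2 h, room temperature.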

[16] = cAMP Responsive Elements (CRE) small molecule antagonists, cell-based qHTS assay (AID 1963591; active = well fitted inhibition curve with a large enough effect in the signal ratio in the repeat runs, not every such curve was filed as active; the % refers to the signal ratio)
Outline: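 Stimulation used NKH477 at a final 0.25 uM for 3 h in compound-treated CRE-bla HEK293T cells, seeded 18 h beforehand. Reporter activity was measured with LiveBLAzer B/G FRET substrate after 2 h at room temperature.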

[17] = biological target: Beta-2 adrenergic receptor (Homo sapiens) (UniProt P07550); assay: Adrenergic beta2 receptor (ADRB2) small molecule antagonists, cell-based qHTS assay (AID 1963592); note: series mostly up to about 92 µM; nearly all actives have a fitted effect of over 50% in size
Chain of Beta-2 adrenergic receptor (Homo sapiens) (P07550 whole entry, looked up): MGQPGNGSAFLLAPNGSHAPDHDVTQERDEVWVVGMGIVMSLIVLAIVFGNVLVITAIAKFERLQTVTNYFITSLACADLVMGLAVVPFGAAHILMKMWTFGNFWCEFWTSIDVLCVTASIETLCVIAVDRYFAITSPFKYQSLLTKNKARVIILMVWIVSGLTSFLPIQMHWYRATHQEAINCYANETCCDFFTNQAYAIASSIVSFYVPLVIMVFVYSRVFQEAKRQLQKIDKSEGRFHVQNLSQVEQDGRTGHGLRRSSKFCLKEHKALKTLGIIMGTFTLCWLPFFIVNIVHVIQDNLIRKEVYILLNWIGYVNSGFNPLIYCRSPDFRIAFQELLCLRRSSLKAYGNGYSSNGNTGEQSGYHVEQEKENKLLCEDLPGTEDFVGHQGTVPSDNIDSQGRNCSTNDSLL
Outline: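 Assay format: CHO-ADRB2 cells, 18-20hr seeding at 37C/5% CO2, then compound plus 1nM isoproterenol agonist mix for 0.5hr RT. Homogeneous time-resolved fluorescence cAMP detection after 1hr, expressed as 665/615 nm ratio.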

[18] = biological target: D(2) dopamine receptor (Homo sapiens) (UniProt P14416); assay: Dopamine D2 receptor (DRD2) small molecule agonists, cell-based qHTS assay (AID 1963594); note: nearly all actives have a fitted effect of over 35% in size
Chain of D(2) dopamine receptor (Homo sapiens) (P14416 whole entry, looked up): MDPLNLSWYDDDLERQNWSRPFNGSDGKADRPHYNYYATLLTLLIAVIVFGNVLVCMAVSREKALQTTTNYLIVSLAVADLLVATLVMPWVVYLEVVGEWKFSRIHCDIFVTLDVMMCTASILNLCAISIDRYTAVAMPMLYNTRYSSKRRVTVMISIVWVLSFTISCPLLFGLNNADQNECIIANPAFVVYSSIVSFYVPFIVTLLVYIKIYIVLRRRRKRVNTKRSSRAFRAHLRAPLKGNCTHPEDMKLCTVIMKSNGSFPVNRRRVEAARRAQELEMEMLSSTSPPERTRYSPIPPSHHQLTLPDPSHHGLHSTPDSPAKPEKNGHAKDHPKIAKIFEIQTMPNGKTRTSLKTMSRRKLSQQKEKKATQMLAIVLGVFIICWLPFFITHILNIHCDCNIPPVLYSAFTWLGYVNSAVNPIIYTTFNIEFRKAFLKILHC
Outline: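 cAMP accumulation in DRD2-HEK293 cells measured by HTRF after 1 h detection; compounds added 10 min before NKH477 (200nM […]) forskolin-analogue stimulation, 30 min at room temperature, with Ro20-1724 present at 0.1 mM final.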

[19] = biological target: D(2) dopamine receptor (Homo sapiens) (UniProt P14416); assay: Dopamine D2 receptor (DRD2) small molecule antagonists, cell-based qHTS assay (AID 1963595; active = well fitted inhibition curve with a large enough effect in the signal ratio in the repeat runs, with a control signal flat; the % refers to the signal ratio)
Outline: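 Stable D2 receptor HEK293 line, 24 h after seeding. Compound preincubated 10 min, then quinpirole (12 nM) with forskolin analogue NKH477 (200 nM), 30 min, room temperature. Detection by time-resolved FRET of cAMP.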

[20] = biological target: 5-hydroxytryptamine receptor 2A (Homo sapiens) (UniProt P28223); assay: 5-hydroxytryptamine receptor 2A (HTR2A) small molecule antagonists, cell-based qHTS assay (AID 1963586); note: nearly all actives have a fitted effect of over 45% in size
Outline: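 CHO cells stably expressing human HTR2A were plated for 18 h at 37 C, then loaded with calcium dye for 1 h. Compounds were preincubated 5 min at room temperature before DOI (4 nM solution) was added. Kinetic fluorescence was read for 3 min.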

Row | Structure (SMILES) | Potency [1] | Potency [2] | Potency [3] | Potency [4] | Potency [5] | Potency [6] | Potency [7] | Potency [8] | Potency [9] | Potency [10] | Potency [11] | Potency [12] | Potency [13] | Potency [14] | Potency [15] | Potency [16] | Potency [17] | Potency [18] | Potency [19] | Potency [20]
1 | CCN(CC)c1ccccc1 | inactive | inactive | inactive | inactive | inactive | inactive | inactive | inactive | inactive | inactive | inactive | inactive | inactive | inactive | inactive | inactive | inactive | inactive | inactive | 
2 | C=C(C)[C@@H]1CC=C(C=O)CC1 | inactive | inactive | inactive | inactive | inactive | inactive | inactive | inactive | inactive | inactive | inactive | inactive |  | inactive |  | inactive | inactive | inactive | inactive | inactive
3 | CCC(C)c1ccc(O)cc1 (stereo not drawn) | inactive | inactive | inactive | inactive | inactive | inactive | inactive | inactive | inactive | inactive | inactive | inactive |  | inactive |  |  | inactive | inactive | inactive | inactive
4 | O=C(Cl)C(Cl)Cl | inactive | inactive | inactive | inactive | inactive | inactive | inactive | inactive | inactive | inactive | inactive | inactive |  | inactive | inactive |  | inactive | inactive | inactive | inactive
5 | O=C(O)COc1ccccc1 | inactive | inactive | inactive | inactive | inactive | inactive | inactive | inactive | inactive | inactive | inactive | inactive |  | inactive | inactive | inactive | inactive | inactive | inactive | inactive
6 | c1ccc(N=NNc2ccccc2)cc1 | inactive | 28.3 µM (active) and 61.1 µM (active) | inactive | inactive | inactive | inactive | inactive | inactive | inactive | inactive | inactive | inactive | inactive | inactive | inactive | inactive | inactive | inactive | inactive | 
7 | ClCC(Cl)(Cl)Cl | inactive | inactive | inactive | inactive | inactive | inactive | inactive | inactive | inactive | inactive | inactive | inactive |  | inactive | inactive | inactive |  | inactive | inactive | inactive
